Laboratory results reported in PubChem BioAssay (Tox21).
“And” between values parts separate entries of the source, which are not always exact repeats. Equal entries are not always repeated. Records with an inconclusive call do not appear. Values without a mark were called inactive. The source made the active and inactive calls. Calls come from the whole dose curve; as a rule, active = well fitted cell-killing curve with a large enough effect in the repeat runs; inconclusive = weak or mixed curves, or effect the other way; inactive = no such curve, though single readings can be large or run the other way. Positions of bridges follow the written chain, without caps; N, C: chain ends. Non-standard residues stand in square brackets, D forms with d. Residues, ends and D or L forms follow the SMILES beside them. *: point of attachment. X2 = CC[C@H](C)CCCCC(=O)*; Dab = NCC[C@H](N)C(=O)O

test: qHTS assay for identifying genotoxic compounds that show differential cytotoxicity against isogenic chicken DT40 cell lines with known DNA damage response pathways - Rev3 mutant cell line (AID 743014); settings: chicken DT40 Rev3-/- viability, CellTiter-Glo, 40 h; series mostly up to 68.4 µM; activity, negative = cytotoxicity: at the top concentration; note: nearly all actives have a fitted effect of over 55% in size
Description: National Center for Advancing Translational Sciences [NCATS]
NIH Chemical Genomics Center [NCGC]
U.S. Environmental Protection Agency [EPA]
National Institutes of Environmental Health Sciences [NIEHS]
National Toxicology Program [NTP]
U.S. Food and Drug Administration [FDA]
DNA repair pathways play a critical role in cellular homeostasis by repairing DNA damage induced by endogenous processes and xenobiotics. Isogenic chicken DT40 cell lines deficient in different DNA repair pathways can be used to identify genotoxic compounds and aid in characterizing the nature of the DNA damage induced. Two DNA repair-deficient cell lines with disrupted genes, Rad54/Ku70 or Rev3, were used to screen the Tox21 10K compound library. Possible genotoxicity was based on the presence of a significant increase in cytotoxicity in one or more of the DNA repair-deficient cell lines compared to that observed in the parental DNA repair-proficient cell line. CellTiter Glo viability assay (Promega, Madison, WI) was used to measure cell viability in these cells after compound treatment. This assay includes the data from the Rev3 mutant cell line.
Tox21 Assay Protocol Summary:
300 DT40 mutant cells in 5 uL/well were dispensed into white, solid-bottom 1536-well plates using a Multidrop Combi (ThermoFisher Scientific, Waltham, MA) dispenser. After the assay plates were incubated at 37 C/5% CO2 for approximately 0.5 hour, 23 nL of compounds dissolved in DMSO, positive controls or DMSO only was transferred into the assay plate by a pintool work station (Kalypsys, San Diego, CA). The assay plates were incubated at 37 C/5% CO2 for 40 hours. After 5 uL per well of CellTiter-Glo reagent was added into each well of the assay plates, the plates were incubated for 30 min at room temperature and the luminescence intensity of the plates was measured using a ViewLux (PerkinElmer, Shelton, CT) plate reader.
% is set by controls: 0 for no effect and ±100 for the full control effect; potency is the fitted concentration of half-maximal effect.

| Structure (SMILES) | activity, negative = cytotoxicity | Potency |
| --- | --- | --- |
| CC1CS(=O)(=O)CCN1/N=C/c1ccc([N+](=O)[O-])o1 (stereo not given) | 11.6% [at 31.4 µM] | – |
| CCC(=O)c1ccc2c(c1)N(CCCN1CCN(CCO)CC1)c1ccccc1S2 | – | 2.66 µM (active) |
| O.O=C([O-])CC([S-])C(=O)[O-].[Au+].[Na+].[Na+] (stereo not given) | 7.71% | – |
| Cc1cc(Nc2ccccc2C(=O)O)ccc1Cl | – | 29.8 µM (active) |
| N[C@@H](C(=O)N[C@@H]1C(=O)N2C(C(=O)O)=C(Cl)CC[C@H]12)c1ccccc1 | 1.25% | – |
| CC(CN1c2ccccc2Sc2ccc(S(=O)(=O)N(C)C)cc21)N(C)C (stereo not given) | – | 26.6 µM (active) |
| C[N+]1(C)CCN(CC(O)(c2ccccc2)C2CCCCC2)CC1 (stereo not given) | -3.67% | – |
| CCCCc1cc2c(=O)c(C(=O)OC)c[nH]c2cc1OCc1ccccc1 | -6.46% | – |
| OCCN1CCN(CC/C=C2/c3ccccc3Sc3ccc(Cl)cc32)CC1 | – | 11.4 µM (active) |
| COc1cc([C@@H]2c3cc4c(cc3C(O[C@@H]3O[C@@H]5CO[C@@H](C)O[C@H]5[C@H](O)[C@H]3O)C3COC(=O)[C@@H]32)OCO4)cc(OC)c1OP(=O)(O)O (stereo not given in full) | – | 1.68 µM (active) and 2.37 µM (active) |
| CNc1cc(OC)c(C(=O)N[C@H]2CCN(Cc3ccccc3)[C@H]2C)cc1Cl | – | 4.73 µM (active) |
| O=C(O)CCC/C=C\C[C@@H]1[C@@H](/C=C/[C@@H](O)COc2cccc(Cl)c2)[C@H](O)C[C@@H]1O | 4.53% | – |
| O=c1oc2cc(O)ccc2s1 | 8.74% | – |
| CN1C(=O)CN2CCc3ccccc3C2c2cc(Cl)ccc21 (stereo not given) | 3.63% | – |
| C[C@H](/C=C/[C@H](C)C(C)(C)O)[C@H]1CC[C@H]2/C(=C/C=C3C[C@@H](O)C[C@H](O)C3)CCC[C@]12C | -2.32% | – |
| CC1CCC(NC(=O)N(CCCl)N=O)CC1 (stereo not given) | 10.8% | – |
| CN[C@H]1CCc2cc(OC)c(OC)c(OC)c2-c2ccc(OC)c(=O)cc21 | – | 0.0531 µM (active) |
| CC(=O)Oc1cccc(C(=O)O)c1OC(C)=O | 0.639% | – |
| CCCCC[C@H](O)/C=C/[C@@H]1[C@H]2C/C(=C/CCCC(=O)O)O[C@H]2C[C@H]1O | 1.45% | – |
| CC[C@H](C)CCCCC(=O)N[C@@H](CCN)C(=O)N[C@H](C(=O)N[C@@H](CCN)C(=O)N[C@H]1CCNC(=O)[C@H]([C@@H](C)O)NC(=O)[C@H](CCN)NC(=O)[C@H](CCN)NC(=O)[C@H](CC(C)C)NC(=O)[C@@H](CC(C)C)NC(=O)[C@H](CCN)NC1=O)[C@@H](C)O (X2-[Dab]T[Dab][Dab][Dab][dL]L[Dab][Dab]T; lactam 4-C) | -16.5% | – |

| Structure (SMILES) | activity, negative = cytotoxicity | Potency |
| --- | --- | --- |
| C=CCOc1ccc(CC(=O)O)cc1Cl | -4.57% | – |
| CC[C@@H](C(=O)[C@@H](C)[C@@H](O)[C@H](C)[C@@H]1O[C@@H]([C@@H](CC)C(=O)O)CC[C@@H]1C)[C@H]1O[C@]2(C=C[C@@H](O)[C@]3(CC[C@@](C)([C@H]4CC[C@](O)(CC)[C@H](C)O4)O3)O2)[C@H](C)C[C@@H]1C | – | 0.944 µM (active) |
| C=CCCCCCCCCC(=O)OC | 5.56% | – |
| Cc1cc(-n2c(=O)[nH]c(=O)n(C)c2=O)ccc1Oc1ccc(S(=O)(=O)C(F)(F)F)cc1 | – | 26.6 µM (active) |
| CC(=O)Nc1c(I)c(C(=O)N[C@H]2C(O)O[C@H](CO)[C@@H](O)[C@@H]2O)c(I)c(N(C)C(C)=O)c1I (stereo not given in full) | 14.3% [at 31.4 µM] | – |
| O=C1c2ccccc2C(=O)C1c1ccc(Cl)cc1 | 12.3% | – |
| CCC(=O)O[C@H]1CC[C@H]2[C@@H]3CCc4cc(O)ccc4[C@H]3CC[C@]12C | – | 21.1 µM (active) |
| CC1(C)S[C@@H]2[C@H](NC(=O)C(C(=O)O)c3ccsc3)C(=O)N2[C@H]1C(=O)O (stereo not given in full) | 4.38% | – |
| CCCCC(C)(O)C/C=C/[C@H]1[C@H](O)CC(=O)[C@@H]1CCCCCCC(=O)OC (stereo not given in full) | – | 1.68 µM (active) |
| CCCC(CCC)C(N)=O | 1.35% | – |
| C#C[C@]1(O)CC[C@H]2[C@@H]3CCC4=C(CCC(=O)C4)[C@H]3CC[C@@]21C | -11.4% [at 31.4 µM] | – |
| CCCCCCCC(=O)CC[C@@H]1[C@@H](C/C=C\CCCC(=O)OC(C)C)[C@@H](O)C[C@H]1O | – | 21.1 µM (active) |
| NCc1ccccc1CC(=O)N[C@@H]1C(=O)N2C(C(=O)O)=C(CSc3nnnn3CC(=O)O)CS[C@H]12 | 0.153% [at 31.4 µM] | – |
| CN(C)CC/C=C1/c2ccccc2CSc2ccccc21 | – | 12.7 µM (active) |
| CC1(C)S[C@@H]2[C@H](NC(=O)C(C(=O)Oc3ccc4c(c3)CCC4)c3ccccc3)C(=O)N2[C@H]1C(=O)O (stereo not given in full) | -0.75% | – |
| CCC(C)(C)OC(=O)N[C@@H](Cc1c[nH]c2ccccc12)C(=O)N[C@@H](CCSC)C(=O)N[C@@H](CC(=O)O)C(=O)N[C@@H](Cc1ccccc1)C(N)=O | -1.3% | – |
| COc1ccc(C(=O)Nc2ccccc2CCC2CCCCN2C)cc1 (stereo not given) | -14.6% | – |
| CCCCCCCCCCCC(=O)OC[C@@H](O)C1OC[C@H](O)[C@H]1O (stereo not given in full) | 2.02% | – |
| CC1(C)[C@@H]2CC[C@@]1(C)[C@H](OC(=O)CSC#N)C2 | -13.8% | – |
| CCCC(=O)N1CCCN(c2nc(N)c3cc(OC)c(OC)cc3n2)CC1 | -5.05% | – |
